CHX counter = affects cycloheximide protein synthesis inhibition readout, counter-screen. cell reporter, cycloheximide protein synthesis inhibition counterscreen. 12% of 300,000 active. max response, %. AID 2314; in the data active = max response mostly above about 13%, no sharp cut-off; inactive = mostly below about 14%; also: read at 38.3 µM for the half of the compounds with a filed dose; 0% is about no effect
Shiga toxin inh = blocks Shiga toxin action in Vero cells | Vero cells, Shiga toxin protein synthesis inhibition reporter | inhibition, % at 38.7 µM | 9.2% of 290,000 active | AID 2315; in the data active = inhibition mostly above about 28%, no sharp cut-off; inactive = mostly below about 43%; also: 0% is about no effect
Vaccinia Venus = inhibitors of vaccinia virus (Venus reporter) | Vaccinia virus Venus reporter expression, fluorescence | Potency, µM (titrated, usually from 36.5 µM), without a hit: top-dose activity change, negative = inhibition, actives largely listed as inhibitors | 0.46% of 330,000 active; calls by dose curve; tested in A549 cells; also: potency is read from the fitted curve at half-maximal effect; % is scaled to controls: 0 for no effect and ±100 for the full control effect; nearly all actives have a fitted effect of over 30% in size
VACV mCherry inh = vaccinia inhibition (mCherry reporter). Vaccinia virus mCherry reporter infection, fluorescence. Potency, µM (titrated, usually from 36.5 µM), for the others: at the highest dose activity change, negative = inhibition, actives largely listed as inhibitors. 0.63% of 310,000 active. AID 720579; calls by dose curve; tested in A549 cells; also: potency is read from the fitted curve at half-maximal effect; % is scaled to controls: 0 for no effect and ±100 for the full control effect; nearly all actives have a fitted effect of over 35% in size
Lassa entry inh = Lassa virus entry inhibition | Lassa virus pseudotype entry inhibition, cell reporter | Potency, µM (series often up to 37.9 µM), inactives show at the top dose activity change, negative = inhibition, actives largely listed as inhibitors | 1.2% of 300,000 active; calls by dose curve; tested in HEK293 cells; also: potency is read from the fitted curve at half-maximal effect; % is scaled to controls: 0 for no effect and ±100 for the full control effect; nearly all actives have a fitted effect of over 50% in size
MARV entry inh = Marburg virus entry inhibition | Marburg virus pseudotyped entry inhibition, cell reporter | Potency, µM (top dose mostly 37.8 µM), without a hit: at the top dose activity change, negative = inhibition, most hits filed as inhibitors | 1.8% of 300,000 active | AID 540276; calls by dose curve; tested in HEK293 cells; also: potency is read from the fitted curve at half-maximal effect; % is scaled to controls: 0 for no effect and ±100 for the full control effect
* = called active by the depositor; i = inactive; ? = inconclusive; nt = not tested or not shown; + = active, no number; [ ] = another dose, or the depositor's remark. The entries come from a sample that favours hits as a whole.

SMILES | CHX counter | Shiga toxin inh | Vaccinia Venus | VACV mCherry inh | Lassa entry inh | MARV entry inh
CCn1cc(C(=O)Nc2ccc(C)c([N+](=O)[O-])c2)cn1 | 10 | + | -8% | -22% | 4% | 3%
Nc1ccc(C(=O)c2cccs2)cc1[N+](=O)[O-] | 28* | 71* | nt | nt | nt | nt
Cc1cc(C)c(NC(=O)CCS(=O)(=O)c2cc3c(cc2Cl)NC(=O)CO3)c(C)c1 | nt | nt | -5% | -18% | -1%[46.1 µM] | nt
Nc1nc(COc2ccc(F)cc2)nc(N2CCCCC2)n1 | 19* | -10 | 0% | -15% | 12% | 19%[46.1 µM]
CCCn1cnc2cc(NCc3cccs3)ccc21 | 33* | 106* | -2% | ? | -1% | 16%
COc1ccc(Cc2noc(-c3ccc(C)cc3)n2)cc1 | 29* | 72* | nt | nt | -15% | 3%
C[C@H]1CN([C@@H](C)CO)C(=O)CCCn2nncc2CO[C@H]1CN(C)S(C)(=O)=O | nt | nt | -12% | -3% | nt | nt
COC(=O)N1C(=O)[C@](c2ccc(Cl)cc2)(C(C)C)N1C(=O)OC | 7 | 4 | ? | -19% | nt | nt
Brc1ccc(CN2C3=NCCCN3c3ccccc32)cc1 | -7 | -13 | nt | nt | ? | 10µM*
COc1ccc2[nH]c(N=Nc3ccccc3C)c(O)c2c1 | 16 | + | -8% | -15% | ? | 29%
O=C(N/N=C/c1ccccn1)c1ccc([N+](=O)[O-])cc1Cl | 28* | nt | nt | nt | nt | nt
C/C(=N/Nc1nc(-c2ccccc2)cc(-c2ccc(F)cc2)n1)c1cccc(N)c1 | 16 | 9 | ? | 22µM* | ? | -7%
CC/C(C)=N\Nc1nc(-c2cc3cc(OC)ccc3oc2=O)cs1 | 34* | 73* | ? | ? | -25%[46.1 µM] | ?
O=C(NC(=S)NCCN1CCOCC1)c1ccc(Cl)cc1Cl | 3 | 2 | -16% | nt | 4% | 7%[46.1 µM]
CCOc1ccc(NC(=S)Nc2ccc(OCC)cc2)cc1 | -2 | 24 | -23% | -4% | ? | ?
N#Cc1nc(-c2cccs2)oc1NCc1ccc(Cl)cc1 | 10 | 9 | -13% | -26% | 1% | -3%
CCOc1ccc(C(=O)N/N=C/c2c(C)[nH]c(=O)[nH]c2=O)cc1 | 8 | 16 | nt | nt | nt | -7%
COC(=O)c1cc(NC(=O)c2cc3ccccc3o2)cc(C(=O)OC)c1 | -3 | -3 | nt | nt | nt | nt
O=S(=O)(c1ccc(S(=O)(=O)N(Cc2ccc(F)cc2)C2CCCC2)cc1)N1CCCC1 | -7 | -2 | -22% | nt | -17% | 10µM*
CC1(C)C[C@@H]2C[C@@](C)(CN2C(=O)c2cc(COc3cccc(C(F)(F)F)c3)on2)C1 | 12 | 42* | -23% | -12% | -30% | ?
Cc1ccc(S(=O)(=O)CCC(=O)c2ccc(F)cc2)cc1 | 0 | -9 | -19% | -7% | 16%[46.1 µM] | ?
CNCCc1cnc(CCC(c2ccccc2)c2ccccc2)[nH]1 | nt | nt | nt | nt | ? | 5.8µM*
CCc1cc2c(SCC(=O)NCC3CCCO3)ncnc2s1 (stereo not drawn) | nt | nt | -15% | -2% | 16% | ?
Cc1cc(C)cc(NC(=O)c2cc(C)n(Cc3cccs3)c2C)c1 | 49* | 53* | 0% | 4% | -29%[46.1 µM] | ?
CCC(C)NC(=O)c1ccc(NS(=O)(=O)c2ccc3[nH]c(=O)[nH]c3c2)cc1 (stereo not drawn) | 28 | 13* | 6% | -13% | -11% | -9%
SMILES | CHX counter | Shiga toxin inh | Vaccinia Venus | VACV mCherry inh | Lassa entry inh | MARV entry inh
Cn1c(=O)c2c(nc(NC[C@@H](O)CO)n2CCc2ccccc2)n(C)c1=O | nt | nt | nt | nt | nt | -7%
O=C(Nc1nccs1)c1ccc2c(c1)OCO2 | 20* | 65* | -3% | -8% | -12%[46.1 µM] | ?
COc1cccc(/C=N/Nc2nnc(C)n2N)c1O | 17 | 19 | ? | 7.1µM* | 9%[46.1 µM] | ?
COc1ccc(C(=O)NNC(=O)c2ccccc2[N+](=O)[O-])cc1 | 32* | 37* | -9% | i | 7% | ?
COc1ccc(CC2NCCC3(O)CCCCC23)cc1 (stereo not drawn) | -6 | -27 | nt | nt | 0% | -1%
Cc1ccc(CNC(=O)CN2CCN(Cc3ccc(F)cc3Cl)C2=O)cc1 | nt | nt | 5% | 5% | 1%[46.1 µM] | 14%[46.1 µM]
O=C(NC1CCCCC1)c1cc(-c2ccc(O)cc2)on1 | 33* | 71* | -14% | ? | -20%[46.1 µM] | 6%[46.1 µM]
CC(OC(=O)c1nn(C)c(=O)c2ccccc12)C(=O)NC1CCCCC1C (stereo not drawn) | nt | nt | -2% | -13% | ? | 1%
CCc1nc(OCc2ccco2)c2sc3nc4c(cc3c2n1)COC(C)(C)C4 | 4 | 5 | -10% | nt | -26% | ?
COC(=O)c1c(C)nn(-c2ccc(F)c(Cl)c2)c1-c1cc(C)on1 | 2 | -5 | -12% | -2% | ? | 4.5µM*
O=S(=O)(c1ccc(Cl)c(C(F)(F)F)c1)N1CCN(CC(O)COCC2CCCO2)CC1 (stereo not drawn) | 32* | -9 | nt | nt | -8% | 2%
Cc1ccc(CNc2cnccn2)cc1 | 12 | 27* | nt | nt | 4% | 19%
COc1cccc(/C=C2\SC(=S)N(CCC(=O)NNC(=O)c3ccccc3OC)C2=O)c1 | -4 | -21 | 17% | 15% | nt | ?
CN(C(=O)CCc1nnc(-c2ccc(-c3ccccc3)cc2)o1)C1CCOCC1 | 13 | 30* | -13% | -1% | ? | -30%
CCCNC(=O)N1CCCN(S(=O)(=O)c2ccc3c(ccn3CC)c2)CC1 | nt | nt | 4% | -3% | -24%[46.1 µM] | nt
O=S(=O)(c1ccc(Br)cc1)c1nc(-c2ccccc2)oc1NCCN1CCOCC1 | 13 | -12 | -2% | -15% | ? | ?
Cc1ccc(Nc2nnc(C(C)(C)C)c(=O)n2N)cc1 | -4 | -10 | -11% | 1% | -9% | -1%
CCN(CC)S(=O)(=O)c1ccc(Oc2ccc(S(=O)(=O)N(CC)CC)cc2)cc1 | -3 | -8 | nt | nt | 15µM* | ?
C=CCn1nnnc1SCC(=O)Nc1ccc(OC)cc1 | 24* | 20 | nt | nt | nt | nt
O=S(=O)(Nc1nc2ccccc2nc1Nc1ccc(N2CCOCC2)cc1)c1cc(Cl)ccc1Cl | 1 | 5 | nt | nt | ? | 7.3µM*
Cc1cc(C(=O)Nc2ccccc2-c2nc(CNC(=O)C3COc4ccccc4O3)c(C)o2)c(C)o1 (stereo not drawn) | nt | nt | 17% | -1% | nt | nt
CCc1nnc(NC(=O)CSc2nnc(-c3ccccc3O)o2)s1 | 34* | 92* | -19% | -13% | -23% | ?
S=C(NN=Cc1ccc2c(c1)OCO2)NN=Cc1ccc2c(c1)OCO2 | nt | nt | -2% | ? | ? | ?
Cc1nc2ccc(Cl)cc2nc(C)/c1=N\O | 28* | 50 | -1% | nt | ? | 8%

Source: PubChem (National Center for Advancing Translational Sciences (NCATS))
